Experimental data from the supplement of paper PMC3334620.
In all, about 33,000 sequences were measured (“E-score (-0.5 to 0.5)”: median about -0.056, highest 2% from about 0.38 on). The list comes from a sample in which the highest values are over-represented; it also holds similar and randomly drawn sequences.

biological target: Stb4 (UniProt P50104); experiment: PBM E-score (8-mer binding enrichment) (E-score (-0.5 to 0.5)); higher = stronger / more preferred TF binding; details: protein concentration: 200 nM; construct: GST-DNA-binding domain
Chain of UniProt P50104 (P50104 whole entry, the tested form may be a part): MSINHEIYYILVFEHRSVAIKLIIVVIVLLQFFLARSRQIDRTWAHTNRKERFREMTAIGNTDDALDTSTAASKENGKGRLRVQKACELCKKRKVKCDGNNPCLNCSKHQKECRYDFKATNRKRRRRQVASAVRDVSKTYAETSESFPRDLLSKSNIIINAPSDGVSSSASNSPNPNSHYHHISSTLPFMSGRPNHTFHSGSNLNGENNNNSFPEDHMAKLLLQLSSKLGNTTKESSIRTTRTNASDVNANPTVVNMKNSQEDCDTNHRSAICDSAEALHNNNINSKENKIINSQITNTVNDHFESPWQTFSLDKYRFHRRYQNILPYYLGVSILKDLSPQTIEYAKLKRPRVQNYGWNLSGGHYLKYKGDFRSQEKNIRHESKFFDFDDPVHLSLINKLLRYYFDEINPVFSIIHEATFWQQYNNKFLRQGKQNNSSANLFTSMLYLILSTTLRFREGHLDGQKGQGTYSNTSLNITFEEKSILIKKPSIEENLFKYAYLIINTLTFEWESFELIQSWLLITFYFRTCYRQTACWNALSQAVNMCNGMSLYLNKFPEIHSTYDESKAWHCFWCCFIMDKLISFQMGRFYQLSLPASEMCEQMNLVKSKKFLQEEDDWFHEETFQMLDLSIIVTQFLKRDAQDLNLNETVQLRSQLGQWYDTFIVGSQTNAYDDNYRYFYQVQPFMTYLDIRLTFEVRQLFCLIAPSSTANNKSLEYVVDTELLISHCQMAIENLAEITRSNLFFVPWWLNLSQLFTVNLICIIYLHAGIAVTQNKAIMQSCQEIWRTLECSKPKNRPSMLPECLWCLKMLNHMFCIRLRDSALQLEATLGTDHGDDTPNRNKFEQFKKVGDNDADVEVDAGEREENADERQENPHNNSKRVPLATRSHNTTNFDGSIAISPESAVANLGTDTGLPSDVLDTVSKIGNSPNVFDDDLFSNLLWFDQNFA
Method: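 Universal 'all 10-mer' protein binding microarrays (Agilent AMADID 015681) probed with GST-tagged S. cerevisiae TFs (full-length or DBD) made by in vitro transcription/translation (PURExpress), about 100-200 nM. Bound TF was detected with fluorescent anti-GST. Each ungapped 8-mer (which stands for itself and its reverse complement) is scored by the PBM enrichment score (E-score), a modified Wilcoxon-Mann-Whitney statistic from -0.5 to +0.5, computed with the Universal PBM Analysis Suite. Scale: above 0.35 generally sequence-specific binding.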

Sequence	PBM E-score
GGATCCCA	0.102
TCGAGCCA	-0.204
AGGATATC	0.0132
GGTCTAAC	0.0261
CCGAAATA	0.401
CAGCGGTC	-0.186
ACCAAGAA	-0.0301
TTGATCAA	-0.205
CCCCGATA	0.145
GACCACGA	-0.259
GCTTCGTA	-0.25
AATCGGCA	0.32
AAGTCTTC	-0.108
ATGGATAC	0.0478
CCGCCGAG	0.394
ATTCTCGC	-0.286
CATCAACC	0.00345
CCGGATGA	0.366
GTTCCCAA	-0.009
GATTGACC	0.0279
CGGATCAC	0.397
TACCCGAA	0.476
CACGAACA	-0.0987

Sequence	PBM E-score
CAGGAACG	-0.144
CATCCCGA	0.401
CTTAGAAC	-0.0637
ATCCGGAA	0.436
CAGAACTA	-0.0215
AAGATCCA	-0.0259
ATATCCTC	-0.03
CCGAGATA	0.405
CAGATCCC	0.00572
ATAACGCA	-0.0729
CCAGGCTA	-0.289
ATACCCGC	0.328
GATCCGAA	0.482
GGCGAGAC	-0.245
AGCTCGTG	0.0631
CCTGTATC	0.011
ATTCCGTC	0.285
TACGAAAA	-0.0536
GCGACGGA	0.245
AGGGTATC	-0.0302
ACCCGAGG	0.427
CAAGCCGA	0.297
CCTTGGAG	-0.196

Sequence	PBM E-score
GGTGAGTA	-0.183
ATGCCGAC	0.333
AGATCGAT	-0.16
CAGCTCGC	-0.13
CCGAGTTA	0.34
TCGGGTAA	0.464
TCCCGAAA	0.432
GTAAGCAC	-0.144
AATCCCGA	0.431
ATAACCGA	0.388
GATTGCGC	-0.00733
CGTCCGAA	0.336
CGCATCCC	-0.0101
AAGTTCCG	0.434
AATAGGAG	-0.317
CGATCCGA	0.475
CCGAAAGA	0.388
CCGAAAGC	0.377
CCGAGAAC	0.414
GGGATGTA	0.109
GTCTGCTA	-0.0233
CTCGGGGA	0.349
CCCGAGGA	0.388

Sequence	PBM E-score
CAGCCGAG	0.409
ACAACGGC	0.108
ACCCGAAG	0.424
GTGTGCAA	-0.127
AGTTTCGA	-0.131
CCGAGAAG	0.386
GTACCGAA	0.358
GTTTCCCA	-0.0576
ATTTTCCA	-0.0573
GGGCCCGA	0.278
ATTAGAGG	6e-05
AAGGCGGG	-0.0393
ACGGATCG	0.315
GCCTGCAA	-0.18
AGTCCCGG	0.304
ATGTCGGC	0.138
CGACTAGA	-0.0326
TACGAGGA	-0.193
ACTGCCCG	0.123
ACCGAGCA	0.374
GACCCAAC	-0.116
CTTAGAAG	-0.29
TATCCGCA	0.408

Sequence	PBM E-score
GCGCCGAA	0.388
CGGAAGCC	0.41
CACGTGTA	-0.0718
GCAAAAAA	0.137
CACAGCTC	-0.18
GTCGAAAC	-0.0645
CCCTGCTA	-0.236
ACCATCCT	-0.249
CTCGAATC	-0.207
AATATCTA	-0.0944
AGCGGAAG	0.335
CGATTATC	0.15
AGTGATAG	-0.33
TCCAGTCA	-0.0411
ATCCGATA	0.448
ACTCATTG	-0.0916
AGTCTTCG	-0.008
CCGAACTC	0.374
TGAGAGCA	-0.178
